We go through 50 molecules from PubChem BioAssay (Tox21).

Results filed as inconclusive are left out. A number with no mark means an inactive call. The source made the active and inactive calls. Calls follow the shape of the dose curve; as a rule, active = well fitted cell-killing curve with a large enough effect in the repeat runs; inconclusive = weak or mixed curves, or effect the other way; inactive = flat fitted curve, though single readings scatter.

A short description of assay [1]: cAMP Responsive Elements (CRE) small molecule antagonists, cell-based qHTS assay: qHTS cell viability counter screen (AID 2060913). Also: nearly all actives have a fitted effect of over 40% in size. A digest of the protocol:
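CRE-bla HEK293T cells were seeded in assay medium with 10% dialyzed FBS, incubated 18 hrs at 37 C, then exposed to compounds plus 0.25 uM final NKH477 for 3 hrs. Viability was read by CellTiter-Glo luminescence after 30 min, in the same wells.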

A short description of assay [2]: cAMP Responsive Elements (CRE) small molecule agonists, cell-based qHTS assay: qHTS cell viability counter screen (AID 2060914).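 Also: viability read after 3 h of compound exposure; nearly all actives have a fitted effect of over 50% in size.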 A digest of the protocol: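 CRE-bla HEK 293T cells, plated 18 h at 37 °C, were exposed to compounds for 3 h at 37 °C/5% CO2. Viability was then measured in the same wells by CellTiter-Glo luminescence after 30 min at room temperature.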
For orientation: qHTS replaces the single test concentration by a dilution series.
% is scaled to controls: 0 for no effect and ±100 for the full control effect.

Consider `CC(CN)CC(C)(C)CCN` (stereo not given), for which the Potency entry in assay [1] and in assay [2] was “inactive” throughout.

Turning to `O=C1CCCCCCCCCCOCCCCO1`, the Potency result in assay [1] and in assay [2] was “inactive” each time.

Take `NC(N)=NCCC[C@H](N)C(=O)O`: the viability change, negative = cytotoxic in assay [1] is -0.587% [at 8.39 µM]. Also, the activity change, negative = cytotoxicity in assay [2] was -0.412% [at 8.39 µM].

For the molecule `CCCCCCCCCCCC(=O)Cl`, the Potency result in assay [1] and in assay [2] was “inactive” in each case.

For the molecule `C[C@]12CC[C@H]3[C@@H](CCC4=CC(=O)CC[C@@]43C)[C@@H]1CC[C@@H]2C(=O)CO`, the Potency result in assay [1] and in assay [2] was “inactive” each time.

For the molecule `CC(C)CCOCc1ccccc1`, the Potency result in assay [1] and in assay [2] was “inactive” throughout.

On to `CCCCCCCCCCCCCCCC(=O)O`, for which the Potency result in assay [1] and in assay [2] was “inactive” throughout.

With `CCCCCCOC(=O)CC(CC(=O)OCCCCCC)(OC(=O)CCC)C(=O)OCCCCCC`, the Potency result in assay [1] and in assay [2] was “inactive” throughout.

With `C=CCn1c(=O)n([C@@H]2O[C@H](CO)[C@@H](O)[C@H]2O)c2nc(N)[nH]c(=O)c21`, the Potency result in assay [1] and in assay [2] was “inactive” in each case.

As for `NCCCC[C@H](N[C@@H](CCc1ccccc1)C(=O)O)C(=O)N1CCC[C@H]1C(=O)O`, the Potency result in assay [1] and in assay [2] was “inactive” each time.

With `C=C1[C@H]2CC[C@@H]3[C@H]2C(C)(C)CCC[C@]13C`, the Potency result in assay [1] and in assay [2] was “inactive” throughout.

For `COc1cc2nc(N(C)CCCNC(=O)C3CCCO3)nc(N)c2cc1OC` (stereo not given), the Potency entry in assay [1] and in assay [2] was “inactive” throughout.

For the molecule `Nc1ccc(NCCO)c([N+](=O)[O-])c1`, the Potency entry in assay [1] and in assay [2] was “inactive” throughout.

As to `CC(=O)c1ccc2c(c1)N(CCCN(C)C)c1ccccc1S2`, the Potency result in assay [1] and in assay [2] was “inactive” throughout.

For `CN1CCN(CC(=O)N2c3ccccc3C(=O)Nc3cccnc32)CC1`, the viability change, negative = cytotoxic in assay [1] was 8.13% [at 8.39 µM]. In addition, in assay [2], the activity change, negative = cytotoxicity was 0.984% [at 8.39 µM].

Regarding `Cc1cc(=O)[nH]c(=O)[nH]1`, the Potency entry in assay [1] and in assay [2] was “inactive” each time.

Turning to `Nc1ccccc1N`, the Potency result in assay [1] and in assay [2] was “inactive” throughout.

On to `C[C@@H]1C[C@H]2[C@@H]3CCC4=CC(=O)C=C[C@]4(C)[C@@]3(Cl)[C@@H](O)C[C@]2(C)[C@@]1(OC(=O)c1ccco1)C(=O)CCl`, for which the Potency result in assay [1] and in assay [2] was “inactive” in each case.

Regarding `O=C1OCc2ccccc21`, the Potency entry in assay [1] and in assay [2] was “inactive” in each case.

As to `CCOC(=O)CC(=O)C(=O)OCC`, the Potency entry in assay [1] and in assay [2] was “inactive” in each case.

For `CC(COC(C)(C)C)OCCCO` (stereo not given), the Potency entry in assay [1] and in assay [2] was “inactive” each time.

Regarding `CCc1ccccc1CC`, the Potency entry in assay [1] and in assay [2] was “inactive” each time.

`c1cnc2c(n1)CCCC2`: the Potency result in assay [1] and in assay [2] was “inactive” throughout.

On to `BrC1CCC(Br)C(Br)CCC(Br)C(Br)CCC1Br` (stereo not given), for which the Potency result in assay [1] and in assay [2] was “inactive” throughout.

Take `c1ccc2c(c1)ccc1c3ccccc3ccc21`: the Potency entry in assay [1] and in assay [2] was “inactive” throughout.

As to `Cc1c(NC(=O)c2cccnc2)c(=O)n(-c2ccccc2)n1C`, the Potency result in assay [1] and in assay [2] was “inactive” throughout.

For the molecule `C[C@]12CC[C@@H]3c4ccc(O)cc4CC[C@H]3[C@@H]1CCC2=O`, the Potency entry in assay [1] and in assay [2] was “inactive” in each case.

Take `COc1ccc2cc1Oc1cc3c(cc1OC)CC[N+](C)(C)[C@H]3Cc1ccc(cc1)Oc1c(OC)c(OC)cc3c1[C@@H](C2)[N+](C)(C)CC3`: the Potency result in assay [1] and in assay [2] was “inactive” each time.

As for `CC(C)OC(=O)CCC(=O)OC(C)C`, the Potency result in assay [1] and in assay [2] was “inactive” in each case.

For the molecule `CC(=O)NO`, the Potency entry in assay [1] and in assay [2] was “inactive” in each case.

In the case of `CCCCCCCCCCCCCc1ccccc1`, the Potency entry in assay [1] and in assay [2] was “inactive” each time.

`CCCCCCCCS`: the Potency result in assay [1] and in assay [2] was “inactive” each time.

In the case of `CCCCCCCCCCOc1cc2c(=O)c(C(=O)OCC)c[nH]c2cc1OCC`, the viability change, negative = cytotoxic in assay [1] is -0.799% [at 8.39 µM]. Besides, the activity change, negative = cytotoxicity in assay [2] was -0.252% [at 8.39 µM].

For `Cc1ccc(C(=O)C(=O)O)cc1C`, the Potency result in assay [1] and in assay [2] was “inactive” in each case.

For `NC(=O)CCCCC(N)=O`, the Potency entry in assay [1] and in assay [2] was “inactive” throughout.

With `CCCCCC(C)=O`, the Potency result in assay [1] and in assay [2] was “inactive” throughout.

As to `COc1ccc(C(Cl)=C(c2ccc(OC)cc2)c2ccc(OC)cc2)cc1`, the Potency entry in assay [1] and in assay [2] was “inactive” each time.

Take `CCCCC/C=C/CC(=O)OC`: the Potency result in assay [1] and in assay [2] was “inactive” throughout.

As for `CCN(CC)c1ccc(C=O)c(O)c1`, the Potency result in assay [1] and in assay [2] was “inactive” throughout.

Take `Nc1c(Cl)cc(Cl)cc1Cl`: the Potency entry in assay [1] and in assay [2] was “inactive” throughout.

As to `CCCCc1ccc(N)cc1`, the Potency entry in assay [1] and in assay [2] was “inactive” each time.

As to `CC(=O)Nc1ccc(OC(=O)c2ccccc2OC(C)=O)cc1`, the Potency entry in assay [1] and in assay [2] was “inactive” each time.

For the molecule `N#CC1(N)CCCCC1`, the Potency result in assay [1] and in assay [2] was “inactive” in each case.

Consider `OCc1cccc(Oc2ccccc2)c1`, for which the Potency entry in assay [1] and in assay [2] was “inactive” throughout.

Consider `Oc1ccc(CCNCCCCCCNCCc2ccccc2)cc1O`, for which the Potency entry in assay [1] and in assay [2] was “inactive” in each case.

Consider `OC1CCCC1`, for which the Potency result in assay [1] and in assay [2] was “inactive” throughout.

For the molecule `c1ccc2sc(SSc3nc4ccccc4s3)nc2c1`, in assay [1], the viability change, negative = cytotoxic was 2.3% [at 18.9 µM]. The activity change, negative = cytotoxicity in assay [2] was -2.25% [at 18.9 µM].

For `O=S(=O)(c1cccc2cnccc12)N1CCCNCC1`, the Potency entry in assay [1] and in assay [2] was “inactive” each time.

As to `C#CC1(O)CC[C@H]2[C@@H]3CCC4=CCCC[C@@H]4[C@H]3CC[C@@]21C` (stereo not given in full), the Potency entry in assay [1] and in assay [2] was “inactive” throughout.

For `O=C(O)Cc1c[nH]c2ccccc12`, the Potency entry in assay [1] and in assay [2] was “inactive” in each case.
